Measurements: PubChem BioAssay (NCI)
About 83,000 compounds went through this panel and 20% of them were active in at least one assay; those are over-represented in the sample as a whole.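 Single-dose data. Exposure time 48 hours. Values below 10 considered active.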 A number with no mark means an inactive call. Calls of active or inactive are those of the source.

What follows are molecules tested on HCC-2998 colon (assay: NCI-60 one-dose screen, 48 h (100 = growth as untreated, 0 = no growth, -100 = all killed)). Conditions: 10 µM unless noted.

Structure (SMILES)	growth
O=C(CS(=O)c1oc(-c2cccs2)nc1S(=O)(=O)c1ccc(Br)cc1)c1ccccc1 (centres undefined)	98.6%
Cc1cccc2c(=O)c3c(sc12)c(NCc1ccccc1)nc1ccccc13	90.3%
COc1ccc2c(c1)c(-c1nn3cc(-c4cccs4)nc3s1)cn2C	98.9%
CCOC(=O)/C(C#N)=C\Nc1ccc2ncnc(Nc3ccc(Cl)cc3Cl)c2c1	119%
CCCCCCNC(=O)Oc1ccc(/C(=C(\C)c2ccc(Cl)cc2)c2ccc(OCCN3CCCCC3)cc2)cc1	62.9%
CCN(CC)S(=O)(=O)c1ccc(NC(=O)CSc2nnc(C)n2-c2ccccc2)cc1	109%
CN(C)c1ccc2nc3ccc(=[N+](C)C)c([N+](=O)[O-])c-3sc2c1	42.7%
O=C(Nc1ccc(I)cc1F)c1cc(I)ccc1O	17.6%
COc1cc2oc(-c3ccc(O)cc3)cc(=O)c2c(O)c1-c1c(OC)cc(O)c2c(=O)cc(-c3ccc(O)cc3)oc12	72.5%
COc1ccc(/C=C(/C#N)n2nnc3cccc(F)c32)cc1	36%
O=C(Cc1ccc(F)c(Cl)c1)Nc1cc(C2(C(F)(F)F)CC2)nn1Cc1ccccc1	104%
COc1ccc2nc(NCCCNCCO)c3sc4ccc(F)cc4c(=O)c3c2c1	-82.9% (active)
CN1CCN(c2ccc(-c3cnc4c(-c5csc6ccccc56)cnn4c3)cc2)CC1	24.8%
O=CN1N=C(c2ccc(Nc3ccnc4cc(Cl)ccc34)cc2)CC1c1ccccc1 (centres undefined)	36.2%
Cc1nc2ccccc2c(/C=C/c2ccccc2)c1C(=O)/C=C/c1ccc(C(F)(F)F)cc1	-70.5% (active)
Cc1ccc(-c2nc(N3CCN(C(=O)c4ccc(OC(F)(F)F)cc4)CC3)c3ccccc3n2)cc1	97.1%
C[C@H]1[C@H]2[C@H]3CC[C@@H]4[C@@]5(C)CC[C@H](O)C(C)(C)[C@@H]5CC[C@@]4(C)[C@]3(C)CC[C@]23CO[C@]1(C)[C@@H](C(=O)/C=C\c1cccnc1)C3	69.9%
COC(=O)[C@H](C)NC(=O)NC(=O)NC(=O)CI	94.6%

Structure (SMILES)	growth
CC(=O)OC[C@H]1OC(Sc2sc(C(=O)c3ccc(C)cc3)c(N)c2-c2nc3ccccc3s2)[C@H](OC(C)=O)[C@@H](OC(C)=O)[C@@H]1OC(C)=O (some centres undefined)	94.2%
COc1ccc(-c2nc(NN)c3c(C)nn(-c4ccc(F)cc4)c3n2)cc1	76.6%
O=C(Nc1ccc(OS(=O)(=O)c2ccc(F)cc2)cc1)c1ccc(Cl)cc1	106%
CC1CN(C2CCCCC2)C(=S)N(c2ccccc2)C1=O (centres undefined)	100%
N#Cc1c(-c2ccc(Cl)cc2)nc2c(c(-c3ccccc3)nn2-c2ccccc2)c1-c1ccc(O)cc1	84.9%
COc1ccc(/C=N/Nc2cc(=O)[nH]c3ccc(Cl)cc23)cc1	88.8%
CC(=O)CC[C@H]1C(=O)N[C@@H](C(C)C)C(=O)N[C@@H](Cc2cc(O)cc(F)c2)C(=O)N2CCC[C@H](N2)C(=O)O[C@H](/C(C)=C/C=C/C(=O)OC(C)(C)C)C/C=C/C=C/[C@H](O)[C@H](C)[C@H]1O	51.8%
O=C1CCC(C(=O)NCCNCCNC(=O)C2CCC(=O)N2)N1 (centres undefined)	105%
Nc1nn(C(=O)Nc2ccc(Cc3ccccc3)cc2)c2ccc(Cl)cc12	2.27% (active)
COc1cc(/C=C/c2ccccc2)cc(OC)c1	102%
CC1Cc2ccccc2N1NC(=O)c1ccc(Cl)c(S(N)(=O)=O)c1 (centres undefined)	96%
CC1(C)C2CC1C1(/C=N\Nc3ccccc3)C(C2)C(C#N)(C#N)C1(C#N)C#N (centres undefined)	94.6%
COc1ccc(NC(=O)n2nc(/C=C\c3ccc(O)c(OC)c3)cc2/C=C\c2ccc(O)c(OC)c2)cc1	74.9%
CN1CCN(c2ccc(-c3ccc4ncc(C#N)c(Nc5ccc(F)c(Cl)c5)c4c3)cn2)CC1	68.9%
O=c1[nH]c2c(ccc3cnccc32)c2c1CCC2	-51.8% (active)
COc1nc2ccccc2cc1-c1nc2c(cnn2-c2ccc(Br)cc2)c(=O)[nH]1	51.1%
Cn1cc(C(=O)c2nc(-c3cn(C)c4ccc(F)cc34)no2)c2cc(F)ccc21	84.6%
Cc1cccc(OCC(O)CN2CCN(c3ccc(Cl)cc3)CC2)c1 (centres undefined)	110%

Each molecule was assayed on KM12 colon in the same assay as above. Conditions: 10 µM unless noted.

Structure (SMILES)	growth
O=C(CS(=O)c1oc(-c2cccs2)nc1S(=O)(=O)c1ccc(Br)cc1)c1ccccc1 (centres undefined)	102%
Cc1cccc2c(=O)c3c(sc12)c(NCc1ccccc1)nc1ccccc13	84.5%
COc1ccc2c(c1)c(-c1nn3cc(-c4cccs4)nc3s1)cn2C	70.4%
CCOC(=O)/C(C#N)=C\Nc1ccc2ncnc(Nc3ccc(Cl)cc3Cl)c2c1	79.1%
CCCCCCNC(=O)Oc1ccc(/C(=C(\C)c2ccc(Cl)cc2)c2ccc(OCCN3CCCCC3)cc2)cc1	36.5%
CCN(CC)S(=O)(=O)c1ccc(NC(=O)CSc2nnc(C)n2-c2ccccc2)cc1	104%
CN(C)c1ccc2nc3ccc(=[N+](C)C)c([N+](=O)[O-])c-3sc2c1	34.6%
COc1ccc(-c2nn(C(=O)c3cc(OC)c(OC)c(OC)c3)c3cc(N)ccc23)cc1	12.4%
O=C(Nc1ccc(I)cc1F)c1cc(I)ccc1O	2.37% (active)
COc1cc2oc(-c3ccc(O)cc3)cc(=O)c2c(O)c1-c1c(OC)cc(O)c2c(=O)cc(-c3ccc(O)cc3)oc12	43.4%
CCCCOc1nc2ccc(OC)cc2cc1-c1cc(-c2ccc(Cl)cc2)nc(-c2ccc(Cl)cc2)c1	104%
COc1ccc(/C=C(/C#N)n2nnc3cccc(F)c32)cc1	5.54% (active)
O=C(Cc1ccc(F)c(Cl)c1)Nc1cc(C2(C(F)(F)F)CC2)nn1Cc1ccccc1	85.5%
COc1ccc2nc(NCCCNCCO)c3sc4ccc(F)cc4c(=O)c3c2c1	-58.7% (active)
CN1CCN(c2ccc(-c3cnc4c(-c5csc6ccccc56)cnn4c3)cc2)CC1	-3.74% (active)
O=CN1N=C(c2ccc(Nc3ccnc4cc(Cl)ccc34)cc2)CC1c1ccccc1 (centres undefined)	35.9%
Cc1nc2ccccc2c(/C=C/c2ccccc2)c1C(=O)/C=C/c1ccc(C(F)(F)F)cc1	-58.9% (active)
Cc1ccc(-c2nc(N3CCN(C(=O)c4ccc(OC(F)(F)F)cc4)CC3)c3ccccc3n2)cc1	93%
C[C@H]1[C@H]2[C@H]3CC[C@@H]4[C@@]5(C)CC[C@H](O)C(C)(C)[C@@H]5CC[C@@]4(C)[C@]3(C)CC[C@]23CO[C@]1(C)[C@@H](C(=O)/C=C\c1cccnc1)C3	54.4%

Structure (SMILES)	growth
COC(=O)[C@H](C)NC(=O)NC(=O)NC(=O)CI	98.5%
CC(=O)OC[C@H]1OC(Sc2sc(C(=O)c3ccc(C)cc3)c(N)c2-c2nc3ccccc3s2)[C@H](OC(C)=O)[C@@H](OC(C)=O)[C@@H]1OC(C)=O (some centres undefined)	80.6%
COc1ccc(-c2nc(NN)c3c(C)nn(-c4ccc(F)cc4)c3n2)cc1	29.1%
O=C(Nc1ccc(OS(=O)(=O)c2ccc(F)cc2)cc1)c1ccc(Cl)cc1	103%
CC1CN(C2CCCCC2)C(=S)N(c2ccccc2)C1=O (centres undefined)	97.3%
N#Cc1c(-c2ccc(Cl)cc2)nc2c(c(-c3ccccc3)nn2-c2ccccc2)c1-c1ccc(O)cc1	41%
COc1ccc(/C=N/Nc2cc(=O)[nH]c3ccc(Cl)cc23)cc1	46.6%
CC(=O)CC[C@H]1C(=O)N[C@@H](C(C)C)C(=O)N[C@@H](Cc2cc(O)cc(F)c2)C(=O)N2CCC[C@H](N2)C(=O)O[C@H](/C(C)=C/C=C/C(=O)OC(C)(C)C)C/C=C/C=C/[C@H](O)[C@H](C)[C@H]1O	34.1%
O=C1CCC(C(=O)NCCNCCNC(=O)C2CCC(=O)N2)N1 (centres undefined)	102%
Nc1nn(C(=O)Nc2ccc(Cc3ccccc3)cc2)c2ccc(Cl)cc12	66.2%
COc1cc(/C=C/c2ccccc2)cc(OC)c1	95.6%
CC1Cc2ccccc2N1NC(=O)c1ccc(Cl)c(S(N)(=O)=O)c1 (centres undefined)	107%
CC1(C)C2CC1C1(/C=N\Nc3ccccc3)C(C2)C(C#N)(C#N)C1(C#N)C#N (centres undefined)	81.3%
COc1ccc(NC(=O)n2nc(/C=C\c3ccc(O)c(OC)c3)cc2/C=C\c2ccc(O)c(OC)c2)cc1	17.9%
CN1CCN(c2ccc(-c3ccc4ncc(C#N)c(Nc5ccc(F)c(Cl)c5)c4c3)cn2)CC1	80.7%
O=c1[nH]c2c(ccc3cnccc32)c2c1CCC2	-17.9% (active)
COc1nc2ccccc2cc1-c1nc2c(cnn2-c2ccc(Br)cc2)c(=O)[nH]1	18.3%
Cn1cc(C(=O)c2nc(-c3cn(C)c4ccc(F)cc34)no2)c2cc(F)ccc21	95.2%
Cc1cccc(OCC(O)CN2CCN(c3ccc(Cl)cc3)CC2)c1 (centres undefined)	106%
